High-throughput results from PubChem BioAssay.
S aureus helic = S. aureus DNA helicase inhibition; purified S. aureus helicase, fluorescence unwinding assay; inhibition, % (no concentration beside the values); 120,000 compounds, 0.05% hits; in the data active = inhibition above about 25%, passing the limit was not always enough;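 also: 0% = mean of negative control wells and 100% = mean of positive control wells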
Sa growth 42C = blocks Staphylococcus aureus growth; S. aureus RN4220 growth, OD600, 20 h, 42 °C; hits give low values; relative growth, % (test concentration not listed); AID 720641; 170,000 compounds, 0.53% hits;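 active = relative growth at most 50% at the other temperature and 20+ points below 30 °C, or under 10% at both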
The depositor's hits bear a star; · = not tested or not shown; ! = repeats disagree. The entries come from a sample that favours hits as a whole.

SMILES	S aureus helic	Sa growth 42C
O=C1N=c2ccccc2=C1N=Nc1c(O)[nH]c2ccccc12	-23.0	37.6
O=C1CCCN1c1ccc(S(=O)(=O)Nc2ccc3oc4c(c3c2)CCCC4)cc1	6.0	115.2
O=C(OC[C@@H]1CCCN2CCCCC12)c1ccccc1 (stereo not given in full)	9.0	92.6
Cc1nn(C)c(Cl)c1S(=O)(=O)Nc1ccc(Br)cc1	·	95.4
Cc1cc(C)nc(NS(=O)(=O)c2ccc(NS(=O)(=O)CC34CCC(CC3=O)C4(C)C)cc2)n1 (stereo not given)	-13.0	110.6
CCc1ccc(NS(=O)(=O)c2cc(-c3cnc(C4CC4)o3)ccc2C)cc1	·	105.5
CCOc1ccccc1Nc1sc(C(=O)c2ccccc2)c(N)c1S(=O)(=O)c1ccc(C)cc1	·	108.1
C[N+]1(CC(=O)OCCCC2CCCCC2)CCCCC1	5.0	97.6
N#C/C(=N\Nc1cc(C(=O)O)cc(C(=O)O)c1)C(=O)c1ccccc1	-3.0	94.2
CC(=O)N1CCN(C(=O)Nc2c[nH]c3ccccc23)CC1	10.0	6.1*
NC[C@H]1O[C@H](O[C@H]2[C@H](O)[C@@H](O[C@H]3O[C@H](CO)[C@@H](O)[C@H](N)[C@H]3O)[C@H](N)C[C@@H]2N)[C@H](N)[C@@H](O)[C@@H]1O	·	-0.2*
O=C(CN1CCCCCCC1)N/N=C/c1cccs1	·	100.9
COC(=O)c1cn(NC(=O)CSc2ccncc2)c(=O)c2ccccc12	6.0	105.6
CNC(=S)Nc1cccc(C(F)(F)F)c1	11.0	114.3
CCOC(=O)c1cc(=O)c2cc(Cl)ccc2o1	·	102.6
FC(F)(F)c1nc(SCc2ccc(Cl)cc2Cl)n[nH]1	·	-0.8*
C=CCn1c(=N)n(CC(=O)c2ccc(-c3ccccc3)cc2)c2ccccc21	13.0	5.3*
CS(=O)(=O)CCC(C(=O)n1nnc2ccccc21)N1C(=O)c2ccccc2C1=O (stereo not given)	16.0	113.8
CCCCNC(=O)Cn1c(=O)oc2ccccc21	8.0	91.0
CN(C)C(=O)/C=C/c1ccc2c(c1)OCO2	-1.0	92.6
O=C(CC(Sc1ccc(Br)cc1)C(=O)O)c1ccc(Cl)cc1 (stereo not given)	12.0	2.0*
O=C(Nc1ccccc1)N1CCCc2ccccc21	11.0	102.0
O=C(Nc1ccc(Cl)c(Cl)c1)Oc1ccc(NC(=O)c2ccco2)cc1	-2.0	3.7*
CCOc1cc(C(=O)N2CCN=C2SC)cc(OCC)c1OCC	10.0	84.9
NC(=S)N1CCCC1	70.0	93.8
SMILES	S aureus helic	Sa growth 42C
O=C(CN1C(=O)CSc2ccccc21)NCCC1=CCCCC1	·	102.5
COc1cccc2c(=O)cc(C)[nH]c12	5.0	91.2
Cc1c(C#N)c(Sc2ccccc2NC(=O)c2ccco2)nc2ccccc12	·	105.5
Cc1cc(O)ccc1Sc1ccc(O)cc1C	-10.0	30.2*
Cn1c(O)c(N=NC(=O)c2ccccc2)c2ccccc21	6.0	92.6
O=C1CS(=O)(=O)C(c2cccnc2)N1c1ccccc1 (stereo not given)	·	164.2
CCCCNc1ccc(C(F)(F)F)cc1N	7.0	77.0
Cc1nc(-c2cccs2)cs1	17.0	75.8
CC(C)(C)c1csc(NC(=O)CSC2=NCCS2)n1	-3.0	87.5
O=C(O)c1ccc(CN2CCCCC2)cc1	12.0	104.5
Cc1ccc(C2=Nc3ccccc3N(CC(=O)NCc3ccc(Cl)cc3)C(=O)C2)cc1C	·	97.1
CC(C)CS(=O)(=O)c1oc(-c2ccc(F)cc2)nc1S(=O)(=O)c1ccccc1	·	1.0*
C/C=C(/C)C(=O)OC1CC(O)(C(C)C)C2C(OC(=O)c3ccc(O)cc3)CC(C)=CCC12C (stereo not given)	-1.0	6.0*
C[n+]1ccc(/C=C\c2ccco2)c2ccccc21	-25.0	3.2*
CCOc1cccc(C2c3c(-c4cc(C)ccc4O)n[nH]c3C(=O)N2Cc2ccco2)c1 (stereo not given)	·	35.5*
COCCNC(=O)Cn1c(-c2cccs2)cc2cc(Cl)ccc21	·	91.0
NNc1nc2ccccc2[nH]c1=S	10.0	15.7
O=C(NCCc1ccccc1)C(=O)Nc1cccc(Br)c1	·	107.1
Cc1cc(C(=O)/C(C#N)=N/Nc2cccc(Cl)c2)n(C(C)(C)C)n1	21.0	5.4*
Cc1ccc(N(c2ccc(C)cc2)c2cccnc2)cc1	7.0	5.5*
O=C(NCc1ccc(Cl)cc1)NCc1noc2ccccc12	·	110.6
CC(=O)Nc1ccc(F)cc1NC=C(C#N)C#N	-9.0	85.3
Cc1ccc(O)c(C(=O)CC(=O)c2cccs2)c1	-8.0	6.4*
CS(=O)(=O)CCC(C(=O)Oc1cccc2cccnc12)N1C(=O)c2ccccc2C1=O (stereo not given)	12.0	0.7*
CN(Cn1nc2sc3ccccc3n2c1=S)C1CCCCC1	-13.0	54.4
SMILES	S aureus helic	Sa growth 42C
CCCCCc1ccc(C(=O)CCN(C)C)cc1	0.0	-0.1*
CCc1ccc(Nc2c3c(nc4ccccc24)CCCC3)cc1	7.0	78.8
Oc1c(C(Nc2ccccn2)c2ccccc2F)ccc2cccnc12 (stereo not given)	·	17.1
O=C(CSc1ncc(S(=O)(=O)c2ccc(Cl)cc2)c(=O)[nH]1)Nc1cccc(C(F)(F)F)c1	·	83.6
CC1=C(C(=O)N(C)C)C(c2ccc(Cl)cc2)NC(=O)N1 (stereo not given)	0.0	101.5
CCN1/C(=C/c2sc3ccccc3[n+]2CCO)Sc2ccccc21	44.0*	28.4
CN1C=C/C(=C\c2cc[n+](C)c3ccccc23)c2ccccc21	86.0*	0.6*
COc1cc2c(cc1OC)C(=O)C(CC1CCN(Cc3ccccc3)CC1)C2 (stereo not given)	·	45.7*!
CCC1CCCCN1C(=O)Cn1cc(S(=O)(=O)N(C)C)ccc1=O (stereo not given)	29.0*	96.7
CCC[C@@H]1C[C@@H](C(=O)N[C@H]([C@H]2O[C@H](SC)[C@H](O)[C@@H](O)[C@H]2O)[C@H](C)O)N(C)C1	·	0.0*
COC(=O)c1ccccc1NC(=O)CSc1nc2ccsc2c(=O)n1-c1ccc(F)cc1	·	97.2
CCC(C)c1ccc(NC(=O)C2CC=CCC2C(=O)O)cc1 (stereo not given)	14.0	113.9
CN1CCC(N(C)Cc2cc(=O)oc3cc4c(cc23)CCC4)CC1	-2.0	0.3*
O=C(CC(SC1CCCCC1)C(=O)O)c1ccc(Br)cc1 (stereo not given)	5.0	131.1
CCCCn1cnc2cc(NCc3ccccc3Cl)ccc21	·	1.0*
O=C(NCc1ccccc1)c1nc(S(=O)(=O)Cc2ccc(F)cc2)ncc1Cl	·	14.9
CCCn1nc(C(=O)N2CCc3ccccc32)c2ccccc2c1=O	-6.0	45.6*
CCC(C)N1C(=O)S/C(=C/c2ccc(O)c(Cl)c2)C1=O (stereo not given)	-8.0	-0.6*
